# Reference: the supplement of paper PMC9694430
# Test system: T1, LOC_OS04G38480-cb003
# T1 sequence (whole entry): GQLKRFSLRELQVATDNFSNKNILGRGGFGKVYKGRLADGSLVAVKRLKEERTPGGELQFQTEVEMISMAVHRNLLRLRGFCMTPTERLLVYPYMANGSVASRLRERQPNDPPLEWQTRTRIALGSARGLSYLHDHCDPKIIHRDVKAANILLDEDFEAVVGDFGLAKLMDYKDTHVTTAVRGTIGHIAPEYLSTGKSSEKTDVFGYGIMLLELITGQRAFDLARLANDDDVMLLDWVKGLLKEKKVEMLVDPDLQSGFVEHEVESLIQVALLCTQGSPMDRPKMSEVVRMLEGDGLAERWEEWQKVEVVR
# Test: thermal shift delta Tm vs DMSO control; higher = stronger stabilization (binding)
# Settings: 12.5 µM; protein concentration 2 µM
# Summary of the method: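 Rice kinase domain constructs, made in E. coli and purified, were placed in 96-well plates at 2 μM in 19.5 μl of 100 mM potassium phosphate pH 7.5, 150 mM NaCl, 10% glycerol and 5 × SYPRO Orange, with compound in DMSO. A temperature ramp from 25°C to 95°C at 0.05°C/s was used for differential scanning fluorimetry. The melting temperature shift is a triplicate mean compared with DMSO-only protein, derived from Boltzmann fits.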
# 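Further: purified Escherichia coli-expressed rice kinase domain construct.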
row,SMILES,thermal shift delta Tm [°C]
1,C/C(O)=C(\C#N)C(=O)Nc1cc(Br)ccc1Br,1.9
2,COc1ccc(N(C(=O)Oc2c(C)cccc2C)c2ccnc(Nc3ccc(N4CCN(C)CC4)cc3)n2)c(OC)c1,1.41
3,COc1cc([C@@H]2c3cc4c(cc3[C@H](O)[C@H]3COC(=O)[C@@H]23)OCO4)cc(OC)c1OC [Picropodophyllin (PPP)],0.78
4,Cn1cc(C2=C(c3cn(C4CCN(Cc5ccccn5)CC4)c4ccccc34)C(=O)NC2=O)c2ccccc21,2.44
5,COc1ccc(C[C@H]2NC[C@H](O)[C@H]2OC(C)=O)cc1 [Anisomycin],0.22
6,COc1ccc2c(c1)/C(=C/c1cnc[nH]1)C(=O)N2,2.32
7,CCN1CCN(C(=O)Cc2ccc(Nc3ncc(F)c(Nc4ccc(C(=O)Nc5ccccc5Cl)cc4)n3)cc2)CC1 [Aurora A Inhibitor I],3.38
8,O=c1[nH]c2ccc(Cl)cc2c(N[C@@H]2CN3CCC2CC3)c1-c1nc2ccccc2[nH]1,2.51
9,Cc1ccccc1-n1c(Cn2ncc3c(N)ncnc32)nc2cccc(C)c2c1=O,-0.52
10,CC(C)(C)c1cc(C=C(C#N)C#N)cc(C(C)(C)C)c1O [Tyrphostin 9],1.65
11,CC(C)(C)c1cc(C=C(C#N)C#N)cc(Br)c1O,-0.82
